In the supplement of paper PMC9694430:
Structures can show the parent of a compound that is named as a salt.

Assays:
Assay in all cases: thermal shift delta Tm vs DMSO control; higher = stronger stabilization (binding)
Settings in all cases: 12.5 µM; protein concentration 2 µM
[1] = test system: LOC_OS04G57630-cb004
Procedure, shortened: (§1)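 Rice kinase domain constructs were expressed in E. coli, purified, and tested by differential scanning fluorimetry with compound added in DMSO. Each well of a 96-well plate held 19.5 μl of 2 μM kinase in 100 mM potassium phosphate pH 7.5, 150 mM NaCl, 10% glycerol and 5 × SYPRO Orange, and fluorescence was read from 25°C to 95°C at 0.05°C/s. The melting temperature shift is the mean of triplicates, taken against protein with DMSO alone after Boltzmann fitting.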

[2] = test system: LOC_OS05G07850-cb002
Procedure, shortened: as §1

[3] = test system: LOC_OS05G16824-cb004
Procedure, shortened: as §1

[4] = test system: LOC_OS05G28520-cb001
Procedure, shortened: as §1

[5] = test system: LOC_OS05G30820-cb001
Procedure, shortened: as §1

[6] = test system: LOC_OS05G43570-cb004
Procedure, shortened: as §1

[7] = test system: LOC_OS06G16330-cb003
Chain of LOC_OS06G16330-cb003 (as listed by the source): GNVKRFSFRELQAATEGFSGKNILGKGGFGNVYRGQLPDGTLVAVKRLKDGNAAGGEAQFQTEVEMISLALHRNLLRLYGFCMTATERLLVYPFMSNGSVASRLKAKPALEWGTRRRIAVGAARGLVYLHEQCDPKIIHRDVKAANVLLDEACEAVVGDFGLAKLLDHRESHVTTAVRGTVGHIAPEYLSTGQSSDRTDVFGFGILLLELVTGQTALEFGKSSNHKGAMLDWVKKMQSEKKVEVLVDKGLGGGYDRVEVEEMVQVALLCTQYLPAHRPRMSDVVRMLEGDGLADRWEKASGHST
Procedure, shortened: as §1

[8] = test system: T1, LOC_OS06G22820-cb001
T1 sequence (whole entry): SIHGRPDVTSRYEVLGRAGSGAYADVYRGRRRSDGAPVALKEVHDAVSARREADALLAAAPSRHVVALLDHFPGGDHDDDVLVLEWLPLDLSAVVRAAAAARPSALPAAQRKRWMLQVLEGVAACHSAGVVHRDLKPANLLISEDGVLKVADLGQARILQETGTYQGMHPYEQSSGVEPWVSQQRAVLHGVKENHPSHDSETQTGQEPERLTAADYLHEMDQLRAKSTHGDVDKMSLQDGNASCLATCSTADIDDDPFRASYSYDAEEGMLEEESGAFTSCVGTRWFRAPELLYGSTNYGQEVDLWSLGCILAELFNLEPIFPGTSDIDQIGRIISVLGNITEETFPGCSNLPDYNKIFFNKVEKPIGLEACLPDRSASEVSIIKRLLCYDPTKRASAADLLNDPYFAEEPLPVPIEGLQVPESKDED
Procedure, shortened: as §1

[9] = test system: LOC_OS07G06570-cb004
Procedure, shortened: as §1

[10] = test system: LOC_OS07G07230-cb001
Procedure, shortened: as §1

Row | SMILES | thermal shift delta Tm [1] [°C] | thermal shift delta Tm [2] [°C] | thermal shift delta Tm [3] [°C] | thermal shift delta Tm [4] [°C] | thermal shift delta Tm [5] [°C] | thermal shift delta Tm [6] [°C] | thermal shift delta Tm [7] [°C] | thermal shift delta Tm [8] [°C] | thermal shift delta Tm [9] [°C] | thermal shift delta Tm [10] [°C]
1 | Cc1cc(CS(=O)(=O)c2ccccc2)cc(OCc2ccc(CN3CCC[C@@H]3CO)cc2)c1 | 0.05 | -0.44 | -3.52 | 0.56 | 0.38 | 0.08 | -0.51 | 0.68 | 1.18 | 0.08
2 | Fc1ccc2[nH]ccc2c1-c1nc(N2CCOCC2)c2sc(CN3CCN(CC4CC4)CC3)cc2n1 | -0.15 | 2.07 | -1.52 | 0.19 | 0.44 | 0.12 | -0.11 | 0.53 | 0.96 | 0.95
3 | C[C@@H]1COCCN1c1cc(C2([S@](C)(=N)=O)CC2)nc(-c2cc[nH]c3nccc2-3)n1 | -0.11 | 3.99 | -2.04 | 0.65 | 0.15 | 0.19 | 0.37 | -0.1 | 0.71 | -0.05
4 | COc1cc(Nc2ncc(F)c(Nc3ccc4c(n3)N(COP(=O)(O)O)C(=O)C(C)(C)O4)n2)cc(OC)c1OC [Fostamatinib (R788)] | 1.74 | 12 | 12 | 0.41 | 2.2 | 0.38 | 12.2 | 0.25 | 0.55 | 0.44
5 | CNS(=O)(=O)Nc1nccc(Cc2c(C)c3ccc(Oc4ncccn4)cc3oc2=O)c1F | 0.3 | 0.16 | -1.72 | 0.32 | 0.47 | 0.49 | 0.47 | 0.62 | 1.63 | 0.51
6 | COc1cc(Nc2c(C#N)cnc3cc(OCCCN4CCN(C)CC4)c(OC)cc23)c(Cl)cc1Cl [Bosutinib (SKI-606)] | -0.3 | 0.13 | -0.71 | 0.48 | 0.5 | 0.48 | -0.26 | 0.74 | 0.61 | 0.26
7 | Cc1ccc2nc(NCCN)c3ncc(C)n3c2c1 | -0.03 | 0.79 | -0.92 | 0.44 | 0.61 | 0.49 | 0.49 | 0.81 | 1.79 | 0.68
8 | COc1ccc(CNC(=O)Nc2ncc([N+](=O)[O-])s2)cc1 | -0.18 | -0.24 | 0.88 | 1.04 | 0.63 | 0.59 | 0.38 | 0.52 | 0.68 | 0.25
9 | CN(C)C/C=C/C(=O)Nc1cc2c(Nc3ccc(F)c(Cl)c3)ncnc2cc1O[C@H]1CCOC1 [Afatinib (BIBW2992) Dimaleate] | 1.02 | 7.65 | -0.29 | 0.44 | 0.24 | 0.46 | 2.05 | 0.61 | 1.27 | 0.08
10 | Cc1ccc(NC(=O)c2cccc(N(C)C)c2)cc1NC(=O)c1ccc(O)cc1 | 0.32 | 0.13 | 0.14 | 0.63 | 0.58 | 0.61 | 0.4 | 0.59 | 0.77 | 0.22
11 | CC(C)NC(=O)C1CCC(n2c(NC(=O)c3ccc(F)cc3)nc3ccc(CN4CCC(C(C)(C)O)CC4)cc32)CC1 (stereo not given) [Belizatinib (TSR-011)] | 6.67 | 8.98 | 13 | 4.12 | 0.47 | 0.09 | 4.55 | 0.48 | 1.37 | 0.49
12 | CSc1cccc(Nc2ncc3cc(-c4c(Cl)cccc4Cl)c(=O)n(C)c3n2)c1 | 0.15 | 5.12 | 1.03 | 0.64 | 0.34 | 0.27 | 0.34 | 0.59 | 0.45 | 0.66
13 | O=c1sn(-c2cccc3ccccc23)c(=O)n1Cc1ccccc1 [Tideglusib] | -0.25 | -3.79 | -13.5 | 0.99 | 0.39 | 0.01 | 0.99 | 0.6 | 1 | 0.27
14 | CC(C)(C)c1cnc(CSc2cnc(NC(=O)C3CCNCC3)s2)o1 | -0.47 | 0.35 | -1.08 | 0.48 | 0.47 | 0.31 | 0.18 | 2.84 | 0.7 | -0.01
15 | N#Cc1ccc(-c2c(-c3ncn[nH]3)sc(N3CCOCC3)c2C#N)c(F)c1 | 0.27 | -0.29 | -1.35 | 0.33 | 0.65 | 0.57 | -0.08 | 0.61 | 1.08 | 0.24
16 | CS(=O)(=O)N1CCN(Cc2cc3nc(-c4cccc5[nH]ncc45)nc(N4CCOCC4)c3s2)CC1 [Pictilisib (GDC-0941)] | -0.38 | 5.5 | 0.86 | 0.48 | 0.36 | 0.46 | 0.57 | 0.43 | 0.46 | 0.23
17 | OCCn1cc(-c2cnc3nnn(Cc4ccc5ncccc5c4)c3n2)cn1 | -0.21 | 0.33 | -2.44 | 0.66 | 0.46 | 0.28 | -0.29 | 0.46 | 0.2 | 0.97
18 | O=C(O)c1ccc2c3c1cccc3c(=O)n1c3ccccc3nc21 | 0.77 | 7.31 | 1.51 | 0.41 | 0.73 | 0.15 | 4.49 | 0.29 | 0.54 | 1.19

Row | SMILES | thermal shift delta Tm [1] [°C] | thermal shift delta Tm [2] [°C] | thermal shift delta Tm [3] [°C] | thermal shift delta Tm [4] [°C] | thermal shift delta Tm [5] [°C] | thermal shift delta Tm [6] [°C] | thermal shift delta Tm [7] [°C] | thermal shift delta Tm [8] [°C] | thermal shift delta Tm [9] [°C] | thermal shift delta Tm [10] [°C]
19 | O=C(/C=C/c1ccc(O)c(O)c1)c1ccc(O)cc1O [Butein] | 2.45 | 8.49 | 4.48 | 1.45 | 0.81 | 1.93 | 4.87 | 2.16 | 1.46 | 0.82
20 | CC1=C(C(=O)Nc2ccc3[nH]ncc3c2)C(c2ccc(F)cc2)NC(=O)N1 (stereo not given) | 0.17 | 1.88 | -1.25 | 0.01 | 0 | 1.03 | 1.01 | 0.88 | 1.97 | 0.55
21 | CS(=O)(=O)CCNCc1ccc(-c2ccc3ncnc(Nc4ccc(OCc5cccc(F)c5)c(Cl)c4)c3c2)o1 | -0.1 | 1.34 | -0.68 | 0.97 | 0.44 | 0.61 | -0.63 | 1.04 | 0.83 | 0.48
22 | Cc1nc2ccc(-n3ncc(C(=O)c4cc5ccccc5[nH]4)c3N)cc2[nH]1 | -0.26 | 2.01 | 0.01 | 0.51 | 0.59 | 0.2 | 0.87 | 0.56 | -0.34 | 0.11
23 | CCN1CCN(Cc2ccc(-c3cc4c(N[C@H](C)c5ccccc5)ncnc4[nH]3)cc2)CC1 | 0.95 | 5.78 | 3.87 | 1 | 0.48 | 0.5 | 4.68 | 0.76 | 1.03 | 0.13
24 | CN1CCCN(C(=O)c2cccc(-c3ccc(/C=C4/C(=O)Nc5ccc(Cl)cc54)o3)c2)CC1 | 2.23 | 6.78 | 4.08 | 1.14 | 0.63 | 0.58 | 1.36 | 0.37 | 2.41 | 0.77
25 | Cc1ccc(NC(=O)Nc2cc(C(F)(F)F)ccc2F)cc1Nc1ccc2c(c1)NC(=O)/C2=C\c1ccc[nH]1 | 0.83 | 1.9 | 2.11 | 0.81 | 0.73 | 1.98 | 1.54 | 1.12 | -0.24 | 1.34
26 | CNC(=O)c1ccccc1Nc1cc(Nc2ccc(N3CCOCC3)cc2OC)ncc1C(F)(F)F | 3.79 | 7.4 | 9.96 | 1.03 | 3.54 | 0.9 | 6.99 | 0.82 | 1.56 | 0.72
27 | Clc1ccc(C2(c3ccc(-c4cn[nH]c4)cc3)CCNCC2)cc1 | 0.35 | 1.23 | -0.22 | 0.22 | 0.51 | 1.87 | 0.19 | 0.61 | 1.01 | 0.03
28 | N=C(N)NC(=N)NCCc1ccccc1 [Phenformin HCl] | 0.25 | -0.02 | -6.46 | 0.39 | 0.48 | 0.27 | -0.35 | 0.41 | 0.53 | -0.03
29 | Cc1ncc(CCCN(C)C)cc1Nc1ncc2c(n1)-c1ccc(C(F)(F)F)cc1NC(=S)C2 | -0.2 | -0.13 | 3.13 | 0.71 | 0.52 | 0.48 | 0.15 | 0.79 | 1.65 | 0.32
30 | CO[C@H]1C[C@@H]2CC[C@@H](C)[C@@](O)(O2)C(=O)C(=O)N2CCCC[C@H]2C(=O)O[C@H]([C@H](C)C[C@@H]2CC[C@@H](O)[C@H](OC)C2)CC(=O)[C@H](C)/C=C(\C)[C@@H](O)[C@@H](OC)C(=O)[C@H](C)C[C@H](C)/C=C/C=C/C=C/1C [Rapamycin (Sirolimus)] | -0.27 | 0.51 | -0.52 | 0.16 | 0.5 | 0.84 | -0.23 | 0.98 | 1.23 | 0.34
31 | O=C1CCc2c(Oc3ccc4c(c3)[C@@H]3[C@H](O4)[C@H]3c3nc4cc(C(F)(F)F)ccc4[nH]3)ccnc2N1 [Lifirafenib (BGB-283)] | 5.81 | 9.47 | -0.92 | 0.64 | 0.42 | 1.09 | 2.37 | 1.16 | 1.23 | -0.15
32 | CC(C)Oc1ccc(-c2nn([C@@H](C)c3oc4ccc(F)cc4c(=O)c3-c3cccc(F)c3)c3ncnc(N)c23)cc1F | 0.05 | -1 | -4.89 | 0.51 | 0.43 | 0.51 | 0.01 | 0.62 | 1.08 | -0.07
33 | C[C@@H](Oc1ccc2[nH]nc(/C=C/c3cnn(CCO)c3)c2c1)c1c(Cl)cncc1Cl | 8.94 | 16 | 12.1 | 1.22 | 6.07 | 0.92 | 15.1 | -0.35 | 0.87 | 0.66
34 | Cc1ccc(Nc2nccc(N(C)c3ccc4c(C)n(C)nc4c3)n2)cc1S(N)(=O)=O [Pazopanib] | 1.64 | 7.82 | 3.43 | 0.62 | 0.59 | -0.2 | 4.07 | 0.36 | 1.66 | 0.5
35 | Cc1ccc([N+](=O)[O-])cc1S(=O)(=O)N(C)/N=C/c1cnc2ccc(Br)cn12 | 1.58 | 1.88 | 3.43 | 1.13 | 0.85 | 1.49 | 7.74 | 0.41 | 1.41 | 0.94
